From PubChem
This is a sample that favours compounds with a hit; in the whole collection about 2.4% have one here.
TMEM16A inh: blocks the mouse calcium-activated chloride channel TMEM16A; HEK293 TMEM16A/YFP iodide influx fluorescence, ionomycin; Q8BHY3; 310,000 tested, 1.2% active; normalized B-score (activity score, 25-100; higher = stronger inhibition) at 10 µM;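 active = ratio plate-corrected score three or more library SD toward inhibition, starting fluorescence score within five deviations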;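 also: score derived from kinetic fluorescence span divided by baseline fluorescence per well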
Target sequence (Q8BHY3 whole entry, looked up): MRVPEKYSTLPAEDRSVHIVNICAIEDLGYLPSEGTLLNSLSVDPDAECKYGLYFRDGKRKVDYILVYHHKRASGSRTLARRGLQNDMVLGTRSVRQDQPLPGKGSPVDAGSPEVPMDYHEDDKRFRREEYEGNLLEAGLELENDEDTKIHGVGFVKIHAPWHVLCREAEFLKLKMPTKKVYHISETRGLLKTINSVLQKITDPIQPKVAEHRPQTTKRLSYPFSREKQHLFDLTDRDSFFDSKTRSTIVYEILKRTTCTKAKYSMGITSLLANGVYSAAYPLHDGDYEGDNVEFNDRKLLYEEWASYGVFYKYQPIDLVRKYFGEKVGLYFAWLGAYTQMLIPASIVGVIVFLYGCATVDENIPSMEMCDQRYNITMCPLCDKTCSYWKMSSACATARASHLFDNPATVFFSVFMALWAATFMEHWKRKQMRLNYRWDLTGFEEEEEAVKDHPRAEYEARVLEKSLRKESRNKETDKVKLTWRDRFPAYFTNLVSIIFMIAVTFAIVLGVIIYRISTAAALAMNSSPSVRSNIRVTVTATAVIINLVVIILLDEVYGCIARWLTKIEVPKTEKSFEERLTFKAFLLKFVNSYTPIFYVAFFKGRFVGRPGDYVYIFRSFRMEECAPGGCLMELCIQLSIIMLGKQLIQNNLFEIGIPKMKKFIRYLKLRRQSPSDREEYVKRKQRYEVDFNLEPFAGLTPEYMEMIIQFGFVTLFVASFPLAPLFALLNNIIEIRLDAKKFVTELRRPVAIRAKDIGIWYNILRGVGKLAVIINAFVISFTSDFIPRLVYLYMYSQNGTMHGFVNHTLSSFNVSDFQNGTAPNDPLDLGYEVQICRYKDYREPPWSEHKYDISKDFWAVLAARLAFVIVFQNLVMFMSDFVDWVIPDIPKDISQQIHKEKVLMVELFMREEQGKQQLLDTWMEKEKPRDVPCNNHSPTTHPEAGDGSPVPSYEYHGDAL
TMEM16A act: mouse TMEM16A channel activation, primary screen | B-score at 10 µM | HEK293 TMEM16A/YFP-H148Q/I152L, iodide quench fluorescence; active compounds read low | 340,000 tested, 0.3% active;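 active = fluorescence-ratio B-score plate-corrected deviation score at least 3 library SD below zero, with starting fluorescence score within 5 deviations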;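 also: channel opened by trigger with iodide after compound preincubation; score built on the fluorescence ratio of max minus min over baseline; more negative score means more quench and so TMEM16A activation or potentiation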
CHT allo act: human CHT allosteric activation; AID 488977; 310,000 tested, 0.49% active; B-score at 10 µM; CHT-expressing cells, membrane potential dye, choline EC20; active compounds read high; LV-AA mutant CHT in HEK293 cells;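 active = initial fluorescence not abnormally high and integrated response B-score, plate-corrected, over 3 SD above library mean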
CHT block: human CHT choline transport inhibition. Q9GZV3. CHT-expressing cells, membrane potential dye, choline response; active compounds read low. B-score at 10 µM. 310,000 tested, 0.86% active. AID 488975;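 active = B-score over 3 SD under the library average, and starting fluorescence ratio not unusually high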;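 also: choline stimulus applied at its EC90 after an EC20 pre-addition; B-score computed on integrated fluorescence ratio after choline addition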
TMEM16A reconf: reconfirmed blocker of mouse TMEM16A calcium-activated chloride channel. shares compounds with TMEM16A inh. HEK293 TMEM16A/YFP-H148Q, iodide quench fluorescence; ionomycin added to raise cell calcium. inhibition, % at 10 µM. 2,300 tested, 39% active. AID 652189;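 active = mean duplicate percent inhibition, scaled so buffer wells are 0 and the reference blocker 100, over three buffer SD above buffer mean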
HEK293 Ca mobil: calcium mobilization counter-screen hit for TMEM16A inhibitor series. shares compounds with TMEM16A inh. calcium response (% of ionomycin), % at 10 µM. 2,300 tested, 2% active. AID 652231. TMEM16A/YFP HEK293, Fluo4 calcium mobilization;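 active = duplicate-averaged calcium signal over 20% of the ionomycin maximum, relative to buffer baseline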;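 also: each well's signal is peak minus trough fluorescence divided by its pre-addition baseline; 0% = buffer wells and 100% = ionomycin wells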
Parental YFP cnt: counter-screen for TMEM16A inhibitors: effect in parental YFP-HEK293 cells | 2,300 tested, under 10 active | iodide YFP quench, ionomycin | shares compounds with TMEM16A inh | YFP ratio F(max-min)/F0 at 10 µM | AID 652233;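 active = yellow fluorescent protein signal ratio exceeding the buffer control mean by over 5 SD of those controls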;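 also: ratio is mean of duplicate wells from kinetic YFP trace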
ClC-1 rat inh: blocks the rat ClC-1 voltage-dependent chloride channel; 2,300 tested, under 10 active; CHO ClC-1-YFP, iodide influx fluorescence quench; iodide control reads 0, buffer control 100; shares compounds with TMEM16A inh; ratio percent, % at 10 µM;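 active = duplicate-mean ratio percent above the mean of iodide-only control wells, which defines zero, plus 5 of their SD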;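 also: higher percent means stronger block of ClC-1 iodide influx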
The depositor's hits bear a star; i = inactive; . = not tested or not shown.

SMILES	TMEM16A inh	TMEM16A act	CHT allo act	CHT block	TMEM16A reconf	HEK293 Ca mobil	Parental YFP cnt	ClC-1 rat inh
CCOC(=O)c1sc2ncnc(N3CCN(c4ccc(OC)cc4)CC3)c2c1C	i	i	i	i	.	.	.	.
CC(=O)Nc1ccc(S(=O)(=O)N2CCN(C(=O)c3ncoc3-c3cccc(F)c3)CC2)cc1	100*	i	i	i	i	i	-1	-7
CCc1c(C)nc(SCC(=O)Nc2nc(-c3ccc(OC)cc3)cs2)[nH]c1=O	i	i	i	i	.	.	.	.
O=C(CCCNC(=O)c1ccc(Cl)cc1)Nc1ccccc1F	i	i	i	i	.	.	.	.
Clc1ccc(NC2=NCCC2)cc1Cl	i	i	i	i	i	i	-1.2	-8
Cc1cc(-c2cccs2)c(C#N)c(=S)[nH]1	i	i	i	i	.	.	.	.
CCCC(=O)NC(=S)Nc1ccc(S(=O)(=O)Nc2ccc(OCC)cc2)cc1	i	i	i	i	.	.	.	.
O=C(Nc1cccnc1)C1(c2ccc(Cl)cc2)CCCC1	i	i	i	i	.	.	.	.
Cc1ccc(/C=C2\SC(=O)N(CCC(=O)N3CCN(C)CC3)C2=O)cc1	i	i	i	i	.	.	.	.
O=S(=O)(NCc1csc(-c2cccs2)n1)c1ccccc1	i	i	i	i	.	.	.	.
Cc1ccc(Nc2nc(-c3cccs3)cs2)nc1	100*	i	i	i	i	i	-0.8	-12
CCOC(=O)c1c(C)[nH]c(C)c1C(=O)COC(=O)c1cc(OC)cc(OC)c1	i	i	i	i	.	.	.	.
Cc1c(S(=O)(=O)c2ccccn2)c(N)n(Cc2ccccc2)c1C	i	i	i	i	.	.	.	.
CCOc1ccc(-c2nc(C#N)c(NCc3ccc4c(c3)OCO4)o2)cc1	i	i	i	i	.	.	.	.
Cc1ccc(C(=O)CSc2nc3ccccc3c(=O)[nH]2)cc1	100*	i	i	i	i	i	-1	-12
COc1ccccc1CNC(=O)c1cc(C)nc2ccccc12	i	i	i	i	.	.	.	.
Cc1cc(Cl)c(S(=O)(=O)N2CCN(c3ccccn3)CC2)cc1OCC(=O)NC1CCCCC1	100*	i	i	i	i	i	-1.1	-5
CC(C)C(=O)N1CCN(c2nc(-c3ccc(Cl)cc3)cs2)CC1	25*	i	i	i	34%*	i	-1.1	-12
COC(=O)c1ccccc1NC(=O)CNc1cc(OC)c(OC)cc1C	25*	i	i	i	i	i	-1.1	-14
Cc1ccc2c(c1)N(C(=O)CCC(=O)N1CCN(c3ccccc3)CC1)CCO2	i	i	i	i	.	.	.	.
Cc1ccc(S(=O)(=O)N(Cc2ccccc2)c2ccccc2C(=O)NCc2ccco2)cc1	i	i	i	i	.	.	.	.
COc1cccc(Oc2cn[nH]c2-c2ccc(OC)cc2O)c1	25*	i	i	i	20%*	i	-1.3	-13
O=C(Nc1ncccc1O)c1cccc(S(=O)(=O)N2CCc3ccccc32)c1	i	i	i	i	.	.	.	.
Cc1oc(-c2ccc(Cl)cc2)nc1CS(=O)CC(=O)NCc1ccccc1 (configuration not stated)	i	i	i	i	.	.	.	.
Cc1ccccc1-c1cc(C(=O)Nc2sc(C(=O)OC(C)C)c(C)c2C#N)c2ccccc2n1	25*	i	i	i	68%*	i	-1.2	-20
SMILES	TMEM16A inh	TMEM16A act	CHT allo act	CHT block	TMEM16A reconf	HEK293 Ca mobil	Parental YFP cnt	ClC-1 rat inh
Cc1cc(C)c(OCC(=O)Nc2ccccc2N2CCOCC2)c(C)c1	100*	i	i	i	37%*	i	-0.95	-13
CCN(c1cccc(C(F)(F)F)c1)S(=O)(=O)c1ccc2c(c1)CCN2C(=O)C1CC1	100*	i	i	i	i	i	-1.2	-17
COc1ccccc1C(c1nnnn1CCc1ccccc1)N1CCCCCC1 (configuration not stated)	25*	i	i	i	18%*	i	-1.1	-3
CCOC(=O)c1ccc(Nc2nc(-c3cccnc3)nc3ccccc23)cc1	25*	i	i	i	38%*	i	-1.2	-20
Fc1ccc(NCc2cccnc2)cc1	100*	i	i	i	i	i	-1.2	-2
CC(C)C(=O)N1CCN(c2ccc(NC(=O)c3ccc4c(c3)OCCO4)cc2)CC1	i	i	i	i	.	.	.	.
CCOC(=O)C1CCCN(c2c(N3CCOCC3)c(=O)c2=O)C1 (configuration not stated)	i	i	i	i	.	.	.	.
Cc1ccc2c(c1)C(c1ccccc1)N(C(=O)c1ccccc1[N+](=O)[O-])CC(=O)N2 (configuration not stated)	i	i	i	i	.	.	.	.
CCCCCCn1c(N2CCCC2)nc2c1c(=O)n(C)c(=O)n2C	i	i	i	i	.	.	.	.
CCOC(=O)c1c(C)n(C)c2ccc(OCC(O)Cn3c(C)nc4ccccc43)cc12 (configuration not stated)	100*	i	i	i	i	i	-1.1	-10
COC(=O)c1ccc(-n2c(C)cc(C(=O)CSc3ccc(NC(C)=O)cc3)c2C)cc1	25*	i	i	i	24%*	i	-1.1	-4
CCOc1ccc(N(Cc2nnc3n2CCCCC3)C(=O)Nc2cccc(C)c2)cc1	i	i	i	i	i	i	-0.96	-2
CC(=O)Nc1ccc2nc(SCC(=O)Nc3ccc(N4CCOCC4)c(Cl)c3)sc2c1	i	i	i	i	.	.	.	.
CCN1CCS/C1=C\C=C\C1=[N+](CC)CCS1	.	i	.	.	.	.	.	.
Nc1ccc(C(=O)NCC2(c3ccccc3)CCCC2)cc1	i	i	i	i	.	.	.	.
COc1ccccc1C(=O)Nc1ccc2c(c1)nc1n2CCSC1	i	i	i	i	.	.	.	.
CCCCn1c(=O)[nH]c(=O)c2c1ncn2Cc1ccco1	i	i	i	i	.	.	.	.
